For orientation: remaining activity means the signal under treatment as a percentage of the control signal. The term AC50 denotes the concentration at which the activity in the assay is half-maximal. As a reminder, the inhibition is the relative decrease from the control value, in per cent.

Where “and” joins values, the source holds several entries; their conditions need not be identical. Identical values can stand only once. Records with an inconclusive call do not appear. Calls of active or inactive are those of the source. Unless noted, no rule for the calls is given here.

Experiment [1] deals with Neuropilin-2 / VEGF-C interaction (human). The experiment is described as follows: small molecules blocking Neuropilin-2/VEGF-C interaction – biochemical, microplate binding format, z-score (AID 743281). Particulars: microplate NRP2/VEGF-C binding assay; stronger effect = lower value.
Experiment [2] has as its system Aerobactin synthetase IucA (Klebsiella pneumoniae). The experiment is described as follows: inhibition of K. pneumoniae IucA enzyme – biochemical, Tocris library, absorbance (AID 1345561).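 Also: 100% = enzyme without compound and 0% = no enzyme.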 Conditions: purified IucA enzyme assay, absorbance (OD) read-out; stronger effect = lower value;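 tested at 8 µM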.
The nature of experiment [3]: galactose survival enhancers in mitochondrial complex I cybrids – cell-based, galactose medium, ATP luminescence, primary screen (AID 1645843;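 active = z-score of at least 1.8 in each of two replicates, scored against plate mean and spread of sample wells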;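 also: positive z means more ATP and so rescue of galactose-driven cybrid death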). Particulars: complex I mutant cybrid cells, 72 h, stronger effect = higher value.
Experiment [4] can be described thus: viability loss in pontine glioma line – cell-based, SU-DIPG-XVII, MIPE5.0, CellTiter-Glo, qHTS, dose response (AID 1347060; cut-off not given, nearly all actives have AC50 up to about 26 µM). Particulars: CellTiter-Glo ATP luminescence. (ATP-based viability assays read luminescence as a measure of living cells.)
A short description of experiment [5]: viability loss in pontine glioma line – cell-based, SU-DIPG-XIII, MIPE4.0, CellTiter-Glo, qHTS, dose response (AID 1347061; cut-off not given, nearly all actives have AC50 up to about 37 µM;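 also: cells exposed to compound for 48 hours before readout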). Particulars: CellTiter-Glo ATP luminescence.
Experiment [6] can be described thus: viability loss in pontine glioma line – cell-based, JHH-DIPG-1, MIPE4.0, CellTiter-Glo, qHTS, dose response (AID 1347062; cut-off not given, nearly all actives have AC50 up to about 27 µM). Particulars: JHH-DIPG-1 viability, CellTiter-Glo ATP luminescence.
The nature of experiment [7]: viability loss in pontine glioma line – cell-based, SU-DIPG-XIII, MIPE5.0, CellTiter-Glo, qHTS, dose response (AID 1347064; cut-off not given, nearly all actives have AC50 up to about 23 µM). Particulars: CellTiter-Glo ATP luminescence.
Experiment [8] in a line: viability loss in pontine glioma line – cell-based, SU-DIPG-XXV, MIPE5.0, CellTiter-Glo, qHTS, dose response (AID 1347065; cut-off not given, nearly all actives have AC50 up to about 26 µM;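 also: cells exposed to compound for 48 hours before ATP readout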). Particulars: CellTiter-Glo ATP luminescence.
Experiment [9] in a line: JHH-DIPG-1 glioma cell viability, MIPE5.0 library, CellTiter-Glo luminescence, qHTS (AID 1347067; cut-off not given, nearly all actives have AC50 up to about 26 µM;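 also: cells exposed to compound for 48 hours before readout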). Conditions: JHH-DIPG-1 glioma viability, CellTiter-Glo ATP luminescence.
A short description of experiment [10]: growth inhibition of DIPG cells – cell-based, MIPE5.0 library, qHTS (AID 1347068; cut-off not given, nearly all actives have IC50 up to about 30 µM). Conditions: SU-DIPG-XXV viability.
A short description of experiment [11]: compounds altering HSF1 focus formation in cells – imaging, Selleck Cancer Library (AID 1347162; in the data active = plate-normalised HSF1 focus index below about 0.46). Particulars: human cells, HSF1 nuclear foci imaging, at 10 µM; SSMD: measured here: HSF1 foci SSMD mean; cell count: measured here: cell number; plate-normalised HSF1 focus index: stronger effect = lower value.
The target of experiment [12] is NAD(+) hydrolase SARM1 (Homo sapiens) (UniProt Q6SZW1). The experiment is described as follows: blocking NAD cleavage by SARM1 SAM-TIR – cell lysate, NAD-Glo luminescence (AID 1508614;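 active = compound whose remaining NAD level is above about 45 nM, limit read from the data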;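 also: higher remaining NAD means stronger inhibition of SARM1 NADase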). Particulars: SAM-TIR HEK293T lysate NADase, at 1 µM, stronger effect = higher value.
The target of experiment [13] is Mitogen-activated protein kinase 7 (Homo sapiens) (UniProt Q13164). The experiment is described as follows: Gal4-ERK5 driven luciferase induction – cell-based, HTS, primary screen (AID 1508626;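 active = luciferase signal above three times the same-plate solvent-only control wells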;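 also: luciferase driven by Gal4-ERK5 fusion binding five Gal4 sites before minimal TATA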). Particulars: HeLa Gal4-ERK5 transactivation, 18 h, at 5 µM, stronger effect = higher value.
A short description of experiment [14]: viability loss in pontine glioma line – cell-based, SU-DIPG-IV, MIPE4.0, CellTiter-Glo, qHTS, dose response (AID 1347063; cut-off not given, nearly all actives have AC50 up to about 30 µM;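 also: compound exposure lasted 48 hours before the viability readout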). Conditions: CellTiter-Glo ATP luminescence.
A short description of experiment [15]: growth inhibition of DIPG cells – cell-based, MIPE4.0 library, CellTiter-Glo luminescence, qHTS (AID 1347066; cut-off not given, nearly all actives have AC50 up to about 30 µM;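 also: cells exposed to compound for 48 hours before readout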). Conditions: SU-DIPG-VI viability, CellTiter-Glo ATP luminescence.
Experiment [16] in a line: blockers of cellular phospholipid synthesis – cell-based, LOPAC library, screen 4, primary screen (AID 1347384). Conditions: animal cells, phospholipid biosynthesis inhibition screen; at 10 µM.
Experiment [17] in a line: growth inhibition, single agent or in combination, cell-based, chromothripsis tumors, cisplatin or BGB combos (AID 1671449; in the data active = inhibition above about 80%;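 also: cells exposed for 96 hours; 0% = vehicle DMSO and 100% = killing by high DMSO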). Particulars: LFS_MB_P medulloblastoma cells.
Experiment [18] in a line: growth inhibition, single agent and combos, cell-based, chromothripsis tumors, cisplatin or BGB combos (AID 1671450; in the data active = inhibition above about 80%;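 also: cells exposed to compound for four days; 0% = vehicle DMSO and 100% = cell killing by high DMSO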). Conditions: HDN33 neuroblastoma cells, stronger effect = higher value.
Experiment [19] in a line: growth inhibition, single agents and combos, ICB984, cell-based, cisplatin or BGB combos, synergistic combos for chromothripsis tumors (AID 1671451).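 Also: cells exposed for 96 hours before readout; 0% = vehicle DMSO and 100% = killing by high DMSO.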 Conditions: ICB984 medulloblastoma cells, drug combinations, stronger effect = higher value.
Experiment [20] can be described thus: growth inhibition, single agents and combos, HTB85, cell-based, BGB or cisplatin IC20 combos, synergistic combos for chromothripsis tumors (AID 1671453; in the data active = inhibition above about 80%;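 also: cells exposed for 96 hours before readout; 0% = vehicle DMSO and 100% = high DMSO killing control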). Particulars: HTB85 osteosarcoma cells, drug combinations, stronger effect = higher value.

NAD(+) hydrolase SARM1 (Homo sapiens), sequence (Q6SZW1 whole entry, looked up, the tested form may be a part): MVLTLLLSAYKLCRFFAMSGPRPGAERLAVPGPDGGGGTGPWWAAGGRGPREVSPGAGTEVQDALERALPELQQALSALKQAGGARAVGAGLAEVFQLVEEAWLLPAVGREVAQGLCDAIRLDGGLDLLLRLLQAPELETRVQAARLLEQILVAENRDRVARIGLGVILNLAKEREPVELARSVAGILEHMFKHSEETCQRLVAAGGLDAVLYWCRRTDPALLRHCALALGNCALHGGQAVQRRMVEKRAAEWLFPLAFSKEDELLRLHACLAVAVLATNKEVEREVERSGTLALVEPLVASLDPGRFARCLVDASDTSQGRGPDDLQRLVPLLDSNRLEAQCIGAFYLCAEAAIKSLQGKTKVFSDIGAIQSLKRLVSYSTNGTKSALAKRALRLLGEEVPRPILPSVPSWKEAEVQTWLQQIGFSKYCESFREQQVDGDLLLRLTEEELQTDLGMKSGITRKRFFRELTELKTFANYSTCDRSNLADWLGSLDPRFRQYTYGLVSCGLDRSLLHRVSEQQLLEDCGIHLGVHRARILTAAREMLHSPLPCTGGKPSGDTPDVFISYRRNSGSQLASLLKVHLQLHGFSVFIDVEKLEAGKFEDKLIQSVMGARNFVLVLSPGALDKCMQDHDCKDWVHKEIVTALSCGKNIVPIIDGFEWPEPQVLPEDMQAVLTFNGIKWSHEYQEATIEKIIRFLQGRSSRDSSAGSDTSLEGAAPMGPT
Mitogen-activated protein kinase 7 (Homo sapiens), sequence (Q13164 whole entry, looked up, the tested form may be a part): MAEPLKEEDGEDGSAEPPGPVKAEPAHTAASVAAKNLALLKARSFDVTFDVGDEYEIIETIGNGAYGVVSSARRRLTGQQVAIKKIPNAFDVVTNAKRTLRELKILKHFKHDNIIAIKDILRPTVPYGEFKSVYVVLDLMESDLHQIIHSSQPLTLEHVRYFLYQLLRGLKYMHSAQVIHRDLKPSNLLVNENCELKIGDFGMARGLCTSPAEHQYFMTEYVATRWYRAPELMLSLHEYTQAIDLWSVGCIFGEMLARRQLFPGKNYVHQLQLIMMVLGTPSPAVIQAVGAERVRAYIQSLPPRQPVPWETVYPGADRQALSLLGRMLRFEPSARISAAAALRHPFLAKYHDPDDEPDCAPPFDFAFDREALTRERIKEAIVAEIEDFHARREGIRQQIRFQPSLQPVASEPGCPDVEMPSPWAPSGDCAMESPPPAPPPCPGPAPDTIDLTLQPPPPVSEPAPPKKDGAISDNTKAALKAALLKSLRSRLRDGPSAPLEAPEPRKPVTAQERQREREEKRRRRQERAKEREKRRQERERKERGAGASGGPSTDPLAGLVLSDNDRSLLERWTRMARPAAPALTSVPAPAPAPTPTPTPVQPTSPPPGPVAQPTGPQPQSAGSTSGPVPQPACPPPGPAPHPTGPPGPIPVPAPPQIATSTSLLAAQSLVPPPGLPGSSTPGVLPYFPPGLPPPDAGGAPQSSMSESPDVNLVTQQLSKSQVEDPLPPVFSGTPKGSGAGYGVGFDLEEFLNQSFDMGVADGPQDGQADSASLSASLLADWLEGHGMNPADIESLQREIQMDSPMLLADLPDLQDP

`CCCCN1CCCC1CNC(=O)c1cc(C#N)c2ccccc2c1OC` (stereo not given): the z-score in [1] is 1.01 (inactive); in experiment [3], -0.605 (inactive) and -0.3 (inactive). In experiment [2], the remaining activity was 113% (inactive).
For `O=C1CN2Cc3c(ccc(Cl)c3Cl)N=C2N1`, the molecule was classed as inactive in experiment [1], in [4], in experiment [5], in experiment [6], in [7] and in experiment [8]. The molecule was called inactive in experiment [9] and in experiment [10]. The SSMD in [11] was 2.08 and 2.35. Besides, the cell count in experiment [11] was 7390 and 7000. In addition, the plate-normalised HSF1 focus index in experiment [11] is 1.08 (inactive) and 1.14 (inactive). Besides, the remaining NAD in experiment [12] is 10 nM (inactive). The luciferase signal in experiment [13] is 40 AU (inactive). Moreover, the z-score in experiment [3] is 0.465 (inactive) and 0.535 (inactive).
`C[C@@H](c1ncncc1F)[C@](O)(Cn1cncn1)c1ccc(F)cc1F`: the z-score in experiment [1] was 1.15 (inactive); in experiment [3], 0.365 (inactive). Besides, the outcome in experiment [5], in experiment [14], in experiment [8], in [15], in experiment [9] and in experiment [10] was inactive. In addition, in experiment [16], the call was inactive. Further, the remaining NAD in experiment [12] was 10 nM (inactive).
As for `CC(C)C[C@H](NC(=O)[C@@H](O)[C@H](N)Cc1ccccc1)C(=O)O`, the z-score in experiment [1] is 0.0206 (inactive); in experiment [3], 0.375 (inactive) and 0.725 (inactive). The remaining activity in experiment [2] is 117% (inactive). The molecule was classed as inactive in experiment [4], in [6], in experiment [7], in experiment [9], in [10] and in experiment [16]. Besides, the AC50 in experiment [14] is 18.7 µM (active); in [15], 20.9 µM (active). Further, the SSMD in experiment [11] came out at 2.45. Moreover, in [11], the cell count was 7080. Further, the plate-normalised HSF1 focus index in experiment [11] was 1.13 (inactive).
For `CN/C(=C\[N+](=O)[O-])NCCSCc1csc(CN(C)C)n1`, the z-score in experiment [1] is 0.209 (inactive). Besides, in experiment [12], the remaining NAD is 10 nM (inactive).
For the molecule `COC(=O)C[C@](O)(CCCC(C)(C)O)C(=O)O[C@@H]1C(OC)=C[C@]23CCCN2CCc2cc4c(cc2[C@H]13)OCO4`, the call in experiment [1] was inactive. For the same molecule, the remaining activity in experiment [2] is 98.2% (inactive). In addition, in experiment [3], the z-score is -0.84 (inactive).
For `O=c1[nH]c(=O)n(C2CCCO2)cc1F` (stereo not given), the z-score was -1.02 (inactive) in experiment [1]; 1.17 (inactive) and 0.3 (inactive) in experiment [3]. The result in experiment [4], in experiment [5], in experiment [6], in experiment [14], in experiment [7] and in experiment [8] was inactive. In addition, the molecule was classed as inactive in experiment [15], in [9], in [10] and in experiment [16]. The inhibition in [17] (at 0.5 µM, stronger effect = higher value) was -23.3% (inactive) and -7.12% (inactive); in experiment [17] (measured here: combination with BGB IC20, at 0.005 µM) it was 1.7% and -19.8%; in experiment [17] (measured here: combination with BGB IC40, at 0.005 µM), 22.1% and -46.3%; in experiment [17] (measured here: combination with BGB IC40, at 0.05 µM), 39.2% and -46.2%; in experiment [17] (measured here: combination with cisplatin, at 0.5 µM, stronger effect = higher value) it was -44.2% and 1.28%; in experiment [17] (measured here: combination with cisplatin, at 5 µM, stronger effect = higher value), -1.4% and -18.1%. For the same molecule, the inhibition is 12.1% and -46.5% in experiment [18] (BGB combo, at 5 µM); 9.66% (inactive) and -23% (inactive) in experiment [18] (at 0.5 µM); 10.3% and -19.4% in experiment [18] (cisplatin combo, at 5 µM); 23.6% and -35.7% in experiment [18] (measured here: with BGB IC20 combination, at 0.5 µM); 2.46% and -11.5% in experiment [18] (measured here: with cisplatin IC20 combination, at 0.5 µM); -7.16% and -34.9% in experiment [18] (single agent, at 5 µM). The inhibition was -7.2% and -19% in experiment [19] (BGB IC20 combo, at 0.005 µM); -14.4% and -20.1% in [19] (BGB IC40 combo, at 0.005 µM); 3.65% and -15.9% in [19] (BGB IC40 combo, at 0.05 µM); -2.47% (inactive) and -35.6% (inactive) in [19] (at 0.5 µM); -0.171% and -21.9% in [19] (cisplatin combo, at 0.05 µM); -9.38% and -50% in [19] (cisplatin combo, at 0.5 µM). For the same molecule, the inhibition was -27.4% and -5.1% in [19] (cisplatin combo, at 5 µM); 1.9% and -33.4% in [19] (measured here: 5 uM single agent, at 5 µM); 2.38% (inactive) and -13.2% (inactive) in experiment [20] (at 0.5 µM); -7.69% and 6.31% in [20] (measured here: with BGB IC20, at 0.5 µM); -1.29% and -14.6% in experiment [20] (measured here: with BGB IC20, at 5 µM); -5.89% and -34.8% in [20] (measured here: with cisplatin IC20, at 0.5 µM). Also, the inhibition is 2.69% and -26.3% in [20] (measured here: with cisplatin IC20, at 5 µM); 15.1% and -15% in [20] (single agent, at 5 µM).
Turning to `Cc1cccc(CCN2CCC(C(=O)c3ccc(NS(C)(=O)=O)cc3)CC2)n1`, the z-score in [1] was -0.668 (inactive); in experiment [3], 0.46 (inactive) and -0.045 (inactive). The remaining activity in experiment [2] was 104% (inactive).
Regarding `COc1ccc(C[C@H](C)NC[C@@H](O)c2ccc(O)c(NC=O)c2)cc1`, the z-score in experiment [1] is -0.584 (inactive); in [3], -0.475 (inactive). Moreover, the remaining activity in [2] was 116% (inactive).

(Values after PubChem BioAssay.)
